Data as given in PubChem BioAssay AID686979 (National Center for Advancing Translational Sciences (NCATS), 2013).
Hit rate of the full screen: of about 420,000 compounds, about 50,000 (12%) were called active. Inconclusive results (about 26%) are left out. Calls follow the shape of the dose curve; as a rule, active = well fitted inhibition curve with a large enough effect; inconclusive = small, poorly fitted or top-dose-only effect; inactive = flat fitted curve, though single readings scatter. The entries come from a sample that favours actives as a whole. A call without a number means that no potency is given here.

Assay: qHTS for Inhibitors of human tyrosyl-DNA phosphodiesterase 1 (TDP1): qHTS in cells in presence of CPT; also: nearly all actives have a fitted effect of over 55% in size
Details: chicken DT40 Tdp1-/-;hTDP1 cells + 20 nM CPT, ATP luminescence, 48 h; series mostly up to 46.2 µM
In short: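 Cell growth measured by CellTiter-Glo luminescence after a minimum 48 h, 37 C compound exposure with 20 nM CPT in Tdp1-knockout DT40 cells stably expressing hTDP1, seeded 400/well; qHTS titration format.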
Potency is read from the fitted curve at half-maximal effect.

Row | SMILES | Potency
1 | COc1ccccc1N1CCN(Cc2cc(OC)c3c(c2)OCO3)CC1 | inactive
2 | COc1ccc(NC(=O)C(c2ccccc2)N2Cc3ccccc3C2=O)cc1 (centres undefined) | inactive
3 | CSc1ncc(C(=O)NCc2ccccc2Cl)c(C(F)(F)F)n1 | inactive
4 | C=CCN1C(=O)c2ccc(C(=O)N3CCC(C(=O)OCC)CC3)cc2C1=O | inactive
5 | CC1=CC(C)(C)Nc2ccc(OC(=O)CN3C(=O)C4CCCCC4C3=O)cc21 (centres undefined) | 1.64 µM (active)
6 | CCN(CC)S(=O)(=O)c1ccc(N2CCCC2)c(NC(=O)c2ccc([N+](=O)[O-])o2)c1 | 23.1 µM (active)
7 | CC1(C(=O)NS(=O)(=O)c2ccccc2)CCN1C(=O)c1ccccc1 (centres undefined) | inactive
8 | CC[C@]12c3[nH]c4ccc(Cl)cc4c3CCN1C(=O)[C@@H](CC(=O)NCCN1CCOCC1)C[C@@H]2C(=O)N1CCN(C(=O)C2CC2)CC1 | inactive
9 | O=C(O)c1ccc2c(c1)C(=O)N(c1ccc(/C=C/C(=O)c3ccccc3)cc1)C2=O | inactive
10 | COc1cc(C(=O)N[C@@H](C)C(=O)NCc2ccco2)cc(OC)c1OC | inactive
11 | Cc1ccc2nc(-c3cccc(Br)c3)cc(C(=O)Nn3cnnc3)c2c1 | inactive
12 | Cc1cc2ccccn2c1C(=O)c1cccc(F)c1 | inactive
13 | Oc1cc(O)c2c(c1)OC(c1ccc(O)c(O)c1)C(O)C2 (centres undefined) | inactive
14 | Cc1cccc(NC(c2cccc(F)c2)c2ccc3ccc(C)nc3c2O)n1 (centres undefined) | 8.2 µM (active)
15 | Cc1ccc(CNC(=O)c2cccnc2Cl)cc1 | inactive
16 | CCC(C(=O)N1CCN(S(=O)(=O)c2sc(C(=O)O)c(C)c2C(=O)O)CC1)c1ccccc1 (centres undefined) | inactive
17 | COC(=O)[C@H]1C[C@H](OC(=O)NCc2ccccc2)[C@@]2(O)CN(S(=O)(=O)c3ccc(C)cc3)CC2[C@H]1C(=O)OC (some centres undefined) | inactive
18 | COc1cccc(CNC(=O)c2ccc3c(Cl)c4c(nc3c2)CCCC4)c1 | inactive
19 | Cc1c(C(=O)NCCN(C)C)oc2ccc(S(=O)(=O)N3CCCC3)cc12 | inactive
20 | O=C(OCC(=O)N1CCOCC1)c1ccc2ccccc2c1 | inactive
21 | Cc1cc(C)cc(OCC(=O)NNC(=O)CCN2C(=O)c3ccccc3C2=O)c1 | inactive
22 | COC(C[C@@H](O)C[C@@H](O)[C@H](C)OCc1ccccc1)OC | inactive
23 | CN(C)c1ccc2c(=O)[nH][nH]c(=O)c2c1 | inactive
24 | Cc1cnc(NC(=O)c2ccc(Cl)nc2)s1 | inactive
25 | Cc1ccccc1NC(=O)c1cc(S(=O)(=O)Nc2cccc(C(=O)O)c2)ccc1Cl | inactive
26 | O=C(CSc1nc2c(c(=O)[nH]1)CN(Cc1ccc(F)cc1)CC2)Nc1ccccc1Cl | inactive

Row | SMILES | Potency
27 | O=C(N/N=C/c1coc2ccccc2c1=O)c1cc2ccccc2o1 | inactive
28 | Cc1ccc(CNC(=O)CCC(=O)N2CC(C)Sc3ccccc32)cc1 (centres undefined) | inactive
29 | COc1ccc2c(CN3CCN(S(=O)(=O)c4cccs4)CC3)cc(=O)oc2c1 | inactive
30 | O=C(NCc1ccccc1)c1ccc(S(=O)(=O)Nc2cccc(C(F)(F)F)c2)cc1 | inactive
31 | COc1ccc(/C=N\NC(=O)c2sc(N)nc2C)cc1OC | inactive
32 | CC(C)(C)c1ccc(C(=O)NCCn2c(N)c(C#N)c3nc4ccccc4nc32)cc1 | 23.1 µM (active)
33 | CCOC(=O)N1CCN(S(=O)(=O)N2CCCC(C(=O)NCCCN3CCC(C)CC3)C2)CC1 (centres undefined) | inactive
34 | CN(C)C(=O)c1ccc(NC(=O)COC(=O)c2cc3c(s2)CCCCC3)cc1 | inactive
35 | O=S(=O)(Nc1ccc(Cl)cn1)c1cnc(Cl)c(Br)c1 | inactive
36 | O=C(Nc1ccccc1N1CCOCC1)c1ccncc1 | inactive
37 | O=C(O)Cn1c(Cc2ccccc2)nc2ccccc21 | inactive
38 | CN1CCN2c3ccccc3Cc3ccccc3[C@@H]2C1 | 13.3 µM (active)
39 | CCCc1cc(=O)[nH]c(SCC(=O)Nc2ccc(S(=O)(=O)N3CCCC3)cc2)n1 | inactive
40 | COc1ccc(-c2noc(CSc3ccc(C)cc3)n2)cc1 | inactive
41 | COc1ccc(Cc2nc3ccc(C(=O)NCc4ccccc4C)cc3o2)cc1 | 20.6 µM (active)
42 | COc1cccc(NC(=S)NCc2ccco2)c1 | inactive
43 | O=C(CCNS(=O)(=O)c1ccccc1C(F)(F)F)Nc1ccncc1 | inactive
44 | CN1C2CCC1CC(NC(=O)c1ccc([N+](=O)[O-])cc1)C2 (centres undefined) | inactive
45 | Fc1ccc2cnc(-c3ccccc3)cc2c1 | inactive
46 | CCOC(=O)c1c(NC(=O)C2(C)Cc3ccccc3C(=O)O2)sc2c1CCCC2 (centres undefined) | 18.4 µM (active)
47 | CC/C(O)=C1\C(=O)CC(C)(C)CC1=NCCc1nc2ccccc2[nH]1 | 23.1 µM (active)
48 | CCc1nc(SCC(=O)Nc2ccccc2OC)n[nH]1 | inactive
49 | CCCNC(=O)C1(C)CCN(C(=O)c2ccc(F)cc2Cl)C1 (centres undefined) | inactive
50 | CCCNC(=O)c1ccc(Cn2c(SCC(N)=O)nc3ccccc3c2=O)cc1 | inactive
51 | Cc1ccc(/C=C/C(=O)OCC(=O)Nc2cccnc2Cl)cc1 | inactive
52 | CCOC(=O)C1CCN(CCC(=O)Nc2cccc(C)c2)CC1 | inactive

Row | SMILES | Potency
53 | Cc1ccc(O)c(-c2cc(C(=O)NCc3ccccc3)[nH]n2)c1 | inactive
54 | Cn1c(SCC(=O)c2ccccc2)ncc(C(=O)Nc2ccc(F)cc2)c1=O | inactive
55 | COc1ccccc1-c1nn(Cc2ccccc2)cc1C(=O)N1CCN(c2ncccn2)CC1 | 25.9 µM (active)
56 | CCC(C)C1(C2CCCC2)NC(=O)NC1=O (centres undefined) | inactive
57 | Cc1ccc(S(=O)(=O)NC(=O)c2cccc(C)c2)cc1 | inactive
58 | CCCc1nc(N2CCN(C)CC2)c2sc(=S)n(-c3ccccc3)c2n1 | 18.4 µM (active)
59 | COc1ccc(C(CNC(=O)c2ccc(S(=O)(=O)Nc3ccccc3F)cc2)N(C)C)cc1 (centres undefined) | inactive
60 | COc1ccc(NC(=O)CSc2nnc(C3CC3)n2C)cc1S(=O)(=O)N1CCCCC1 | inactive
61 | COc1cccc(C(=O)NC(=O)Nc2nc(C)cc(C(F)(F)F)n2)c1 | inactive
62 | Cc1ccc(CN(C)Cc2cc(=O)oc3cc(C)c(Cl)cc23)cc1 | inactive
63 | O=C(NCc1cccnc1)c1ccc2nc([C@@H]3O[C@H](CO)[C@H](O)[C@H](O)[C@H]3O)[nH]c2c1 | inactive
64 | C=CCOc1cccc(C2NC(=O)c3ccccc3O2)c1 (centres undefined) | inactive
65 | O=C1C(Cl)=C(N2CCOCC2)C(=O)N1c1ccccc1 | inactive
66 | CS(=O)(=O)Nc1cccc(-c2cn3ccccc3n2)c1 | inactive
67 | CCC(C)NC(=O)Cn1c(=O)n(-c2ccc(Cl)cc2)c(=O)c2c3c(sc21)CCCC3 (centres undefined) | inactive
68 | CCCC/C=C/c1cccc2nncn12 | inactive
69 | COc1ccc(NC(=O)c2ccc(C#CC(C)(C)O)cc2)cc1 | inactive
70 | COC(=O)CCNC(=O)c1ccc2[nH]c(C)c(C)c2c1 | inactive
71 | Cc1ccccc1NC(=O)c1nn(-c2ccc(F)c(F)c2)ccc1=O | inactive
72 | COc1ccc2nc(Nc3nc(-c4ccncc4)cs3)sc2c1 | inactive
73 | Cc1csc2nc(COC(=O)c3ccc(NC(=O)COc4ccccc4F)cc3)cc(=O)n12 | 18.4 µM (active)
74 | O=C(c1ccco1)N1CCC2(CC1)CCN(c1ncccn1)CC2 | inactive
75 | CCn1ccnc1CN(C)Cc1nc(-c2ccc3c(c2)OCO3)no1 | inactive
76 | CC(=O)N1CCc2ccc(N)cc21 | inactive
77 | COc1ccc(C(=O)NCC(c2ccc(N(C)C)cc2)N2CCc3ccccc32)c(OC)c1 (centres undefined) | 18.4 µM (active)
78 | O=C(O)c1ccc(Nc2nc(-c3ccccc3)c3cc(Br)ccc3n2)cc1 | inactive

Row | SMILES | Potency
79 | COc1ccc(CC(=O)NCc2nnc(SCC(=O)Nc3nccs3)n2C)cc1 | inactive
80 | Cc1ccc(-c2cc(C(=O)Oc3ccccc3Cl)no2)cc1C | inactive
81 | Cc1cc(C)nc(SCC(=O)c2ccc(Cl)cc2)n1 | inactive
82 | Cc1ccc2c(c1)c1c(c(=O)n(-c3ccccc3)c(=O)n1CC(=O)c1ccc(Cl)cc1)n2C | inactive
83 | Cc1ccc(-c2noc(CSc3nnc(-c4ccncc4)n3-c3ccc(F)cc3)n2)cc1 | 11.6 µM (active)
84 | CCOc1cc(-c2cc(-c3ccc(NC(C)=O)cc3)nc(N)c2C#N)ccc1O | 18.4 µM (active)
85 | COCCNC(=O)COc1ccc(N(C)S(=O)(=O)c2ccc3ccccc3c2)cc1 | inactive
86 | COc1ccc(-c2nc(CN3CCC(C(=O)NCc4ccccc4)CC3)c(C)o2)cc1OC | inactive
87 | CC(=O)c1ccc(N2CCN(C(=O)C3CCN(S(=O)(=O)c4ccc5c(c4)CC(C)N5C(=O)C4CC4)CC3)CC2)cc1 (centres undefined) | 11.6 µM (active)
88 | CCCCN(CC)C(=O)c1ccc2c(c1)OCO2 | inactive
89 | O=C(Nc1ccccc1C(F)(F)F)c1nc(S(=O)(=O)Cc2ccccc2F)ncc1Cl | 0.562 µM (active)
90 | COc1ccc(-c2[nH]c3c(c2-c2c(-n4cccc4)n(C)c(=O)n(C)c2=O)c(=O)n(C)c(=O)n3C)cc1 | inactive
91 | COc1cccc(Cn2c(=O)c(CCc3ccccc3)nc3cnc(N(C)C)nc32)c1 | inactive
92 | O=C(CCSc1ccccc1)N1CCN(c2ccccc2F)CC1 | inactive
93 | NC(=O)C1CCN(C(=O)c2ccc(F)c(S(=O)(=O)N3CCOCC3)c2)CC1 | inactive
94 | COc1ccc(CN2CCCC(C(=O)N3CCCCC3)C2)cc1 (centres undefined) | inactive
95 | Cc1cc(NC(=O)CSc2nnnn2-c2ccc(F)cc2)no1 | inactive
96 | COc1cccc(C(=O)Nc2c3c(nn2-c2cccc(C)c2C)CS(=O)(=O)C3)c1OC | 35.5 µM (active)
97 | CCOc1ccc(CN2CCNC(=O)C2CC(=O)NCCCC2CCCC2)cc1 (centres undefined) | 16.4 µM (active)
98 | Cc1cc[n+](C2CCCCC2)cc1 | 15.8 µM (active)
99 | O=C(O)c1cc(S(=O)(=O)N(Cc2ccccc2)c2ccccc2)ccc1Cl | inactive
100 | CCN(CC)c1ccc(NC(=O)CN2C(=O)c3cccnc3Oc3ccc(Cl)cc32)c(C)c1 | 9.2 µM (active)
101 | CC(C)Cn1c(=O)c2ccccc2n2c(CCC(=O)N3CCN(c4cccc(Cl)c4)CC3)nnc12 | 10.3 µM (active)
102 | CSc1ncccc1C(=O)Nc1cccc(S(=O)(=O)N2CCOCC2)c1 | inactive
103 | O=C(Cc1ccc(S(=O)(=O)N2CCOCC2)s1)Nc1ccc(Br)c(C(F)(F)F)c1 | 14.6 µM (active)
104 | CC1CCN(C(=O)COC(=O)c2cc(S(=O)(=O)N3CCOCC3)ccc2Cl)CC1 | inactive
